Source: PubChem BioAssay (NCATS)
Inconclusive results are not listed. Active and inactive are the calls of the source. Unless noted, the call rests on the fitted dose curve; in most records, active means well fitted curve in the direction sought with a large enough effect; inconclusive means small, poorly fitted or top-dose-only effect, or another doubt; inactive means no such curve, though single readings can be large; an effect the other way counts as inactive or inconclusive.

Experiments:
[1] = AP1 Signaling Pathway (AID 357; active means well fitted curve in either direction with a large enough effect, not every such curve was filed as active;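 further: ME-180 reporter cells stimulated with EGF at its EC50 level; on the % scale 0 is the no-effect control and ±100 the full control effect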); details: ME-180 AP-1-bla reporter, EGF-induced, beta-lactamase ratio, 5 h; at 7.69 µM (top of the series) unless noted
Method in brief: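 Titration-series screen for positive or negative modulators of EC50 EGF-induced signaling in ME-180 cells carrying an AP-1-driven beta-lactamase reporter. After 5 hours at 37 degrees Celsius, CCF4 460nm/530nm emission ratio gave %Activity; AC50 values derived.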

[2] = biological target: Cytochrome P450 1A2 (Homo sapiens) (UniProt P05177); experiment: p450-cyp1a2 (AID 410; calls by dose curve; further: potency means the concentration at half of the fitted maximal effect;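 on activity change, negative = inhibition: -100% = full effect of reference inhibitor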)
Cytochrome P450 1A2 (Homo sapiens), sequence (P05177 whole entry, looked up): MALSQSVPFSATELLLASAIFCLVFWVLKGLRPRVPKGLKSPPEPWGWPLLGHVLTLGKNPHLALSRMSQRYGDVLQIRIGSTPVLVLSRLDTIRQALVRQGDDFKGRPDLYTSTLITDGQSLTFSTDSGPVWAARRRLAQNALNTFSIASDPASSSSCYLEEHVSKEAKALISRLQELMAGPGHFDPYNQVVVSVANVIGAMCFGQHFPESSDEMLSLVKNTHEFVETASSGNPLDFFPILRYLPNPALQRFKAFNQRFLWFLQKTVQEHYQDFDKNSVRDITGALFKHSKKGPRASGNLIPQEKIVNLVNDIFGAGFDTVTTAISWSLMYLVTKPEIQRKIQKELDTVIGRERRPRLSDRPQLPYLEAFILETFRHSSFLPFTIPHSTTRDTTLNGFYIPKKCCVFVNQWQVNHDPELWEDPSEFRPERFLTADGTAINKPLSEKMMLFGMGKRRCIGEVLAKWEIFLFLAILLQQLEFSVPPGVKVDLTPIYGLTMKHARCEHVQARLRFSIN
Method in brief: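 Human CYP1A2 (20nM) demethylated Luciferin-ME at its Km (100uM) in 100mM KPO4. After 10 min compound preincubation, NADPH regeneration ran the reaction 60 min at room temperature. Luciferin was read by luminescence, normalized to 57 uM furafylline.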

[3] = NFAT Signaling Pathway (AID 444; active means well fitted curve in either direction with a large enough effect, not every such curve was filed as active;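 further: carbachol stimulus at about its EC50 of 1 µM final; on the % scale 0 is the no-effect control and ±100 the full control effect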); details: Jurkat NFAT-bla M1, carbachol, beta-lactamase ratio, 5 h; at 7.69 µM (top of the series) unless noted
Method in brief: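 Jurkat cells with NFAT-driven β-lactamase reporter and co-expressed M1 receptor, stimulated with carbachol (final 1 uM, ~EC50), compound titration, 5 h at 37 °C. CCF4 loaded 1 h at RT; 460/530 nm ratio gave %activity and AC50.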

[4] = Stat Signaling Pathway (AID 446; active means well fitted curve in either direction with a large enough effect, not every such curve was filed as active;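 further: ME-180 cervical cancer cells given 40 pM IL-6 alongside compound; SIE-controlled beta-lactamase reporter measured as 460/530 nm FRET emission ratio; on the % scale 0 is the no-effect control and ±100 the full control effect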); details: ME-180 SIE beta-lactamase reporter, IL-6 stimulated, 5 h; at 7.69 µM (top of the series) unless noted
Method in brief: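 IL-6/STAT signaling read in ME-180 cells via an SIE beta-lactamase reporter. Stimulus was 40 pM IL-6 (its AC50) for 5 hrs, so both activation and inhibition register.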

[5] = biological target: Glucocorticoid receptor (Homo sapiens) (UniProt P04150); experiment: GR-GFP Redistribution (AID 450;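 active means compounds whose dose series gives a full or clear partial fitted curve of increased nuclear translocation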; further: potency means the concentration at half of the fitted maximal effect); details: U2OS GR-GFP nuclear translocation, laser cytometry, 2 h
Glucocorticoid receptor (Homo sapiens), sequence (P04150 whole entry, looked up, the tested form may be a part): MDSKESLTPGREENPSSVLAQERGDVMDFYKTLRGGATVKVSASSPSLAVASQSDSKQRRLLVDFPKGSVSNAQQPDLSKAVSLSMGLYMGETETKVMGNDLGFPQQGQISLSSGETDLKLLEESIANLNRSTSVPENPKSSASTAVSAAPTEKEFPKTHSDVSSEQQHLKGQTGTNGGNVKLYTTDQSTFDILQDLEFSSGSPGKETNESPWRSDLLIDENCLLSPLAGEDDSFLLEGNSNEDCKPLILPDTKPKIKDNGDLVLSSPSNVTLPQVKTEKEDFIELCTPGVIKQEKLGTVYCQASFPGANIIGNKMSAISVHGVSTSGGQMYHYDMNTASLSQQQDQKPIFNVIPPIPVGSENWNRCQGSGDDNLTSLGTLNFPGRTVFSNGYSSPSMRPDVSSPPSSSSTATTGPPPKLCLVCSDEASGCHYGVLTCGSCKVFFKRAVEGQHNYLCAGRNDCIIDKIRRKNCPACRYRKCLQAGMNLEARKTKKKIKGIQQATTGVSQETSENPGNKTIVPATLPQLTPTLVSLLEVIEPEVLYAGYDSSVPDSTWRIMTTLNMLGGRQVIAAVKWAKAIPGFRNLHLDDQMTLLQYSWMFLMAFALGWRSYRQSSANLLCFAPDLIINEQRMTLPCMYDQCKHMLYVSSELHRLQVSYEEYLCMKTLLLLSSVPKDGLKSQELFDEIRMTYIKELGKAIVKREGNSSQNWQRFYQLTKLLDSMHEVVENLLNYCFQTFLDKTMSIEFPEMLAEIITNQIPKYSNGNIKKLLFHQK

[6] = biological target: Glucocorticoid receptor (Homo sapiens) (UniProt P04150); experiment: GR-EFC Redistribution (AID 451; calls by dose curve; further: potency means the concentration at half of the fitted maximal effect); details: CHO-K1 GR-EFC translocation, beta-gal luminescence, 2 h
Method in brief: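 CHO-K1 cells expressing nuclear EA and GR-ED fragments of b-gal; compounds titrated up to 46 uM final, 2 h at 37 C. GR nuclear translocation read as complemented b-gal luminescence after 1 h RT detection.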

[7] = biological target: 3',5'-cyclic-AMP phosphodiesterase 4B (Homo sapiens) (UniProt Q07343); experiment: qHTS Assay for Inhibitors of PDE-IV (AID 607; active means well fitted activation curve with a large enough effect in the main read-out, with a control signal flat, not every such curve was filed as active; further: % of control where 0% means no effect)
3',5'-cyclic-AMP phosphodiesterase 4B (Homo sapiens), sequence (Q07343 whole entry, looked up): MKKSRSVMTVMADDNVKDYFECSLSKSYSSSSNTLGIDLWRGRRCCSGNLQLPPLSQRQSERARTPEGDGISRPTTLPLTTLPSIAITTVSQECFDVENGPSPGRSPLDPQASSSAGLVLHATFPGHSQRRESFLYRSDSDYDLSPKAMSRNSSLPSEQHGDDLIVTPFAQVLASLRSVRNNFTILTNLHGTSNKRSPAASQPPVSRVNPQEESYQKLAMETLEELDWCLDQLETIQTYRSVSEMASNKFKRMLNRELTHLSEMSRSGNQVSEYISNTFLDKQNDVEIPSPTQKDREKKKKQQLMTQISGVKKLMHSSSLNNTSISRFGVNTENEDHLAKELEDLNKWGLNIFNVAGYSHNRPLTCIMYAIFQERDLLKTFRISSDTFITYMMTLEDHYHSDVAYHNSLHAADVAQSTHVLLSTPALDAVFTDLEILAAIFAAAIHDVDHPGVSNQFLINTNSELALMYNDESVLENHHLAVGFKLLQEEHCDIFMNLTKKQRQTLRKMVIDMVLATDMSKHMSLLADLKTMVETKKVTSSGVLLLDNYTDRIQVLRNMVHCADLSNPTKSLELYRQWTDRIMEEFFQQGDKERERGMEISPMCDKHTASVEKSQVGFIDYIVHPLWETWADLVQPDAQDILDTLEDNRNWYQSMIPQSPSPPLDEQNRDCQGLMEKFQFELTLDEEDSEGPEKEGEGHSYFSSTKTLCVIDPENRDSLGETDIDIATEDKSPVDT
Method in brief: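 Live HEK293 cells with a modified cyclic nucleotide-gated (CNG) channel report intracellular cAMP via membrane-potential dye fluorescence (ex 535/em 590 nm). Endogenous PDE-IV was targeted. Compounds were tested at up to 22.9 uM final; RO 20-1724 100 uM served as control.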

[8] = biological target: Guanine nucleotide-binding protein G(i) subunit alpha-1 (Homo sapiens) (UniProt P63096); experiment: qHTS Assay for Inhibitors of RGS12 GoLoco Motif Activity (Green Fluorophore) (AID 879);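 further: 0% = labeled peptide with Gαi1 and full inhibition = labeled peptide alone without protein; negative values mean loss of peptide binding seen as reduced polarization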
Guanine nucleotide-binding protein G(i) subunit alpha-1 (Homo sapiens), sequence (P63096 whole entry, looked up): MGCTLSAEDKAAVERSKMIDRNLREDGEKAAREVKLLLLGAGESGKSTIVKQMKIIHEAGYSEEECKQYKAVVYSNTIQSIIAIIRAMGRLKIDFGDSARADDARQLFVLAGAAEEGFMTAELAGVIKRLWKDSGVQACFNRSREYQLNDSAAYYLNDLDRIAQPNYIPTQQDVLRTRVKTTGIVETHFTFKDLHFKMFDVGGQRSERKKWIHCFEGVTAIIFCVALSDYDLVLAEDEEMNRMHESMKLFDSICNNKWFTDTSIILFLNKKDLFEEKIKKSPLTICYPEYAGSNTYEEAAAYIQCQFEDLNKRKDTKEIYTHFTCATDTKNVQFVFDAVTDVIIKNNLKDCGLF
Method in brief: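 Fluorescence polarization assay: 50 nM Gαi1 with 10 nM FITC-labeled RGS12 GoLoco peptide in 10 mM Tris pH 7.5, 150 mM NaCl, 0.1 mM GDP, 0.05% NP40, 10 min at room temperature with compound.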

[9] = qHTS Assay for Identification of Small Molecule Antagonists for NFkB Signaling Pathway (AID 895; active means well fitted inhibition curve with a large enough effect in the signal ratio, with a control signal flat, not every such curve was filed as active; the % refers to the signal ratio; further: on the % scale 0 is the no-effect control and ±100 the full control effect)
Method in brief: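 ME-180 NFkB-bla cells (beta-lactamase under NFkB response element), plated overnight, treated with compound then 10 pM TNF alpha (about EC50) for 5 hrs at 37 C. LiveBLAzer FRET read at 460/530 nm emission, 405 nm excitation.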

[10] = qHTS Assay for Identification of Small Molecule Agonists for Thrombopoietin (TPO) Signaling Pathway (AID 917); further: on the % scale 0 is the no-effect control and ±100 the full control effect
Method in brief: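 IL-3-dependent murine pro-B Ba/F3 cells, stably transfected with human TPO receptor and GpIIb-promoter luciferase, are incubated 24 hrs at 37 C with test compound and 26 pM TPO; luciferase signal is read after 10 min at room temperature.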

[11] = biological target: Muscarinic acetylcholine receptor M1 (Rattus norvegicus) (UniProt P08482); experiment: qHTS Assay for Antagonists of Acetylcholine Muscarinic M1 Receptor: Kinetic Measurement of Intracellular Calcium Response (AID 943); further: nearly all actives have a fitted effect of over 75% in size; further: potency means the concentration at half of the fitted maximal effect;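 on activity change, negative = inhibition: Fluo-4 calcium signal as peak divided by basal fluorescence over 4 min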
Muscarinic acetylcholine receptor M1 (Rattus norvegicus), sequence (P08482 whole entry, looked up): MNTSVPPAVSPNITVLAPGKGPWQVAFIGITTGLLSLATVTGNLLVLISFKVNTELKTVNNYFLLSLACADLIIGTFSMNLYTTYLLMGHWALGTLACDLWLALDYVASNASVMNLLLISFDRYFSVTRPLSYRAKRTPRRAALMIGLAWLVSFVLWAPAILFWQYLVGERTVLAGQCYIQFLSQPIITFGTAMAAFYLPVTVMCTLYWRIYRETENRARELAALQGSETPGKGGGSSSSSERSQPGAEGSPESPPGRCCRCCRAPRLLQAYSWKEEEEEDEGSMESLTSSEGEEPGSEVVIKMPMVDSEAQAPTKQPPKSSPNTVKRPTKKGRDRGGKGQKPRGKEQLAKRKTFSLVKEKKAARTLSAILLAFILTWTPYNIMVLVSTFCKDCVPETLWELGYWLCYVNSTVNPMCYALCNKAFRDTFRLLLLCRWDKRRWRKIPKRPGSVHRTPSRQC
Method in brief: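 CHO cells stably expressing rat M1 were loaded with no-wash Fluo-4 dye for 1 h at 37C, pre-incubated 10 min with compound, then challenged with EC80 carbachol (100 nM final); kinetic calcium read 4 min, peak/basal ratio.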

[12] = biological target: Pyruvate kinase (Leishmania mexicana) (UniProt Q27686); experiment: qHTS Validation Assay for Inhibitors of Leishmania Mexicana Pyruvate Kinase (AID 945);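 further: 0% = DMSO only neutral control wells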
Method in brief: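 LmPYK E451W 0.2 nM; 0.5 mM PEP, 0.1 mM ADP, 7 mM MgCl2, 50 mM KCl, imidazole pH 7.2, 0.01% Tween 20, 0.05% BSA; 1 h RT; PKLight luminescence; DMSO-normalized.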

[13] = biological target: Pyruvate kinase PKM (Homo sapiens) (UniProt P14618); experiment: qHTS Assay for Activators of Human Muscle Pyruvate Kinase (AID 954; active means well fitted curve in the direction sought with a large enough effect, not every such curve was filed as active;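 further: 0% = uninhibited enzyme and -100% = no enzyme or full thiadiazolimine inhibition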)
Pyruvate kinase PKM (Homo sapiens), sequence (P14618 whole entry, looked up): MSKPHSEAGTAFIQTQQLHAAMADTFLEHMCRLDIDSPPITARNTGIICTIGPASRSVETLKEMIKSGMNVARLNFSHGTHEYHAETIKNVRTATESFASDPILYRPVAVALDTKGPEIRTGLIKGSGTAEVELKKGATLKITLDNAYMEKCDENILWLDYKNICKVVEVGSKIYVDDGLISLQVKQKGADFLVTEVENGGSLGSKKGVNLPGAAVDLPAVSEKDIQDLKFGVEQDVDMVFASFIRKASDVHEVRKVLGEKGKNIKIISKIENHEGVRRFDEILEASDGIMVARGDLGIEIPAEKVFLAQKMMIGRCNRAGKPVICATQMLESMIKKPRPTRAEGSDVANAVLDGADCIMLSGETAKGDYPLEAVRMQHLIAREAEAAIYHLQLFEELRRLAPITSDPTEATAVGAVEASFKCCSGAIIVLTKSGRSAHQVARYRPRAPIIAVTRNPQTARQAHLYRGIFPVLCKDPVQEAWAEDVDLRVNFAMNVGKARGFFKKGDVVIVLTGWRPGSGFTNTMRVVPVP
Method in brief: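 Enzyme was run at intermediate activity so both inhibitors and activators could be detected. ATP formed from ADP and PEP by 0.1 nM human PKM2 during a 1 h room-temperature incubation was quantified by coupled luciferase luminescence.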

[14] = biological target: Alpha-galactosidase A (Homo sapiens) (UniProt P06280); experiment: Counterscreen for Glucocerebrosidase Inhibitors: qHTS Assay for Human alpha-Galactosidase at pH 4.5 (AID 992); further: 0% is about no effect
Alpha-galactosidase A (Homo sapiens), sequence (P06280 whole entry, looked up): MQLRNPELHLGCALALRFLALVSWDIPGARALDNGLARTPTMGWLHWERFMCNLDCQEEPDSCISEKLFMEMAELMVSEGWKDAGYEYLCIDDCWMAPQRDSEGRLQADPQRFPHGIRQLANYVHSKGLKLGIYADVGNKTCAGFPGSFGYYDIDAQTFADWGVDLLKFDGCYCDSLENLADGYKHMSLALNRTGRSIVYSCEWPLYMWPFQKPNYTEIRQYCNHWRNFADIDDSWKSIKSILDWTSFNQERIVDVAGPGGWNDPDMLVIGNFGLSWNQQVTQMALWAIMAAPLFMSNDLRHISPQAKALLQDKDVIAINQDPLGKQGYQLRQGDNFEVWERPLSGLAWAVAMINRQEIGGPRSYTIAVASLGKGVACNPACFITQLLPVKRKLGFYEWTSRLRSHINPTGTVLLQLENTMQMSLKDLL
Method in brief: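 Read-out is 4-methylumbelliferone fluorescence (365 nm excitation, 440 nm emission) after a pH 10 NaOH/glycine stop. Reactions held 2 nM enzyme and 80 uM substrate at pH 4.5 for 20 min at room temperature.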

[15] = biological target: alpha-glucosidase (Oryza sativa, rice) (UniProt Q653V4); experiment: Counterscreen for Glucocerebrosidase Inhibitors: qHTS Assay for Rice alpha-Glucosidase at pH 5.0 (AID 997);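 further: 0% = full activity with enzyme and -100% = basal without enzyme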
Method in brief: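 Rice alpha-glucosidase (4 nM final) with 400 uM 4-methylumbelliferyl-alpha-D-glucopyranoside in citrate buffer pH 5.0, 20 min at room temperature, stopped at pH 10; fluorescence 365/440 nm, compounds 0.7 nM–77 uM, AC50 from Hill fits.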

[16] = biological target: Mitogen-activated protein kinase 10 (Mus musculus) (UniProt Q61831); experiment: JNK3 AlphaScreen Assay (AID 530; active means well fitted curve in either direction with a large enough effect, not every such curve was filed as active)
Method in brief: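 qHTS format: compounds tested as titrations against IL-1beta/TNF-alpha-activated HepG2 lysate JNK3 with biotin-GST-cJun substrate and 10 uM ATP at room temperature. Loss of anti-phospho-cJun AlphaScreen signal indicates inhibition.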

[17] = biological target: Cytochrome P450 3A4 (Homo sapiens) (UniProt P08684); experiment: qHTS Assay for Activators of Cytochrome P450 3A4 (AID 885); further: nearly all actives have a fitted effect of over 65% in size
Cytochrome P450 3A4 (Homo sapiens), sequence (P08684 whole entry, looked up): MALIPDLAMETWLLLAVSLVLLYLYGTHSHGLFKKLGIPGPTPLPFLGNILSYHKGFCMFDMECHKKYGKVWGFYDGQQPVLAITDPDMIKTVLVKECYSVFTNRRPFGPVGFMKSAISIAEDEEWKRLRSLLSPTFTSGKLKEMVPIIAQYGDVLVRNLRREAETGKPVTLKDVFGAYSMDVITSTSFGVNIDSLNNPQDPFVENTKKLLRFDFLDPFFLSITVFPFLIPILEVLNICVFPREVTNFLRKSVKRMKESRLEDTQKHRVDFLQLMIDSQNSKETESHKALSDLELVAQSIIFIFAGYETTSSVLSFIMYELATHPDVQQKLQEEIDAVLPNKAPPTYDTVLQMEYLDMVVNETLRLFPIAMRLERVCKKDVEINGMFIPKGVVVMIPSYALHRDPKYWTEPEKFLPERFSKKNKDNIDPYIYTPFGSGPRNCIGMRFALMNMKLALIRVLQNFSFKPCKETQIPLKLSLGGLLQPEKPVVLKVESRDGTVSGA
Method in brief: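 Quantitative HTS format: compounds preincubated with 20nM human CYP3A4 and Luciferin-PPXE substrate at KM, reaction started by NADPH regeneration, stopped after 60 min, luciferase luminescence read 20 min later.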

[18] = biological target: Cytochrome P450 2C19 (Homo sapiens) (UniProt P33261); experiment: qHTS Assay for Inhibitors and Substrates of Cytochrome P450 2C19 (AID 899); further: potency means the concentration at half of the fitted maximal effect; nearly all actives have a fitted effect of over 60% in size
Cytochrome P450 2C19 (Homo sapiens), sequence (P33261 whole entry, looked up): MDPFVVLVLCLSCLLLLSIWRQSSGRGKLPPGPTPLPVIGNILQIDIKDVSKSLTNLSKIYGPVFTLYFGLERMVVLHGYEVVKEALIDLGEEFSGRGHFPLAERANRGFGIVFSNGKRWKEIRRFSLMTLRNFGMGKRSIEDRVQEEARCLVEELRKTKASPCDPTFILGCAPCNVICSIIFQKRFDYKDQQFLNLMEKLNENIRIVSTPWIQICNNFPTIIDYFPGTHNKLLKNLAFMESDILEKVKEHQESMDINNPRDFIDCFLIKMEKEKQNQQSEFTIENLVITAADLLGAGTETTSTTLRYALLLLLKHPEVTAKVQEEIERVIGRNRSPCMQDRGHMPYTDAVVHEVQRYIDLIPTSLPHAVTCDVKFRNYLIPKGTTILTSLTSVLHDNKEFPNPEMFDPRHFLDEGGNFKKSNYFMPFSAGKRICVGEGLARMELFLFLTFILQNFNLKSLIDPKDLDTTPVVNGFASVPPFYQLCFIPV
Method in brief: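 Signal comes from luciferase acting on luciferin released by CYP2C19-mediated hydroxylation of Luciferin-H EGE, 10uM (KM). Assay mix: 5nM enzyme, 50mM KPO4; 60 min at 37C with NADPH regeneration. Data normalized against 57uM ketoconazole.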

[19] = biological target: Muscarinic acetylcholine receptor M1 (Rattus norvegicus) (UniProt P08482); experiment: qHTS Assay for Antagonists of Acetylcholine Muscarinic M1 Receptor: Measurement of IP-One Response (AID 944); further: nearly all actives have a fitted effect of over 75% in size
Method in brief: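 CHO cells expressing rat M1 receptor, recovered overnight, were pre-incubated 10 min with compound, then stimulated 30 min with carbachol at EC80 (200 nM) in LiCl-containing buffer, pH 7.4. IP1 accumulation was read by HTRF (620/665 nm).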

Nc1nc(SCc2ccc([N+](=O)[O-])cc2)c2ncn([C@@H]3O[C@@H](CO)[C@@H](O)[C@H]3O)c2n1
active: Potency [11] 25.1 µM
inactive: activity change, negative = inhibition [1] -11.9% [at 38 µM] | Potency [2] | activity change, negative = inhibition [3] 0.367% [at 38 µM] | activity, negative = inhibition [4] -17% [at 38 µM] | Potency [5] > 46 µM | Potency [6] > 46 µM | Potency [7] | outcome [8] | Potency [9] | outcome [10] | outcome [12] | outcome [13] | outcome [14] | Potency [15]

CCNc1ncc2nc(CCc3ccccc3)c(=O)n(C)c2n1
active: Potency [2] 2.51 µM | Potency [18] 2.51 µM
inactive: activity change, negative = inhibition [1] -11.6% | activity change, negative = inhibition [3] -7.02% | activity, negative = inhibition [4] -0.83% | Potency [5] > 9.22 µM | Potency [6] > 46 µM | Potency [16] | Potency [17]

N[C@@H]1C=CC=C(C(=O)O)C1
inactive: activity change, negative = inhibition [1] -1.23% [at 38 µM] | Potency [2] | activity change, negative = inhibition [3] 5.33% [at 38 µM] | activity, negative = inhibition [4] 16.2% [at 38 µM] | Potency [5] > 46 µM | Potency [6] > 46 µM | Potency [7] | outcome [8] | Potency [9] | outcome [10] | Potency [11] | outcome [13] | outcome [14]

C[C@H]1C[C@@H]2[C@H]3CCC4=CC(=O)C=C[C@@]4(C)[C@@]3(Cl)[C@@H](O)C[C@]2(C)[C@]1(OC(=O)c1ccco1)C(=O)CCl
active: Potency [2] 5.01 µM
inactive: activity change, negative = inhibition [1] -22% [at 17.2 µM] | activity change, negative = inhibition [3] -27.1% [at 17.2 µM] | activity, negative = inhibition [4] -1.49% [at 17.2 µM] | Potency [16] | Potency [7]

C=C/C(C)=C/[C@]1(C)SC(=O)C(C)=C1O
inactive: activity change, negative = inhibition [1] -3.15% [at 38 µM] | Potency [2] | activity change, negative = inhibition [3] 11.1% [at 38 µM] | activity, negative = inhibition [4] -7.1% [at 38 µM] | Potency [5] > 46 µM | Potency [7] | outcome [8] | Potency [9] | outcome [10] | Potency [11] | Potency [19] | outcome [13] | outcome [14] | Potency [15]

C=C[C@@]1(C)CC(=O)[C@@]2(O)[C@@]3(C)[C@H](O)CCC(C)(C)[C@@H]3[C@H](O)[C@H](OC(C)=O)[C@]2(C)O1
inactive: activity change, negative = inhibition [1] -15.8% [at 38 µM] | Potency [2] | activity change, negative = inhibition [3] 5.97% [at 38 µM] | activity, negative = inhibition [4] 9.83% [at 38 µM] | Potency [5] > 46 µM | Potency [6] > 46 µM | outcome [8] | Potency [17] | outcome [10] | Potency [11] | Potency [19] | outcome [13] | outcome [14] | Potency [15]
